A549 viability – Nrf2 qHTS screen for inhibitors: counterscreen for cytotoxicity | A549 ARE-Fluc cells, CellTiter-Fluor viability, 18-24 h | Potency, µM (titrated, usually from 46 µM), without a hit: at the top dose activity change, negative = cytotoxicity, hits mostly inhibitors | 390,000 tested, 0.16% active | AID 504648, 2011; further: potency means the concentration at half of the fitted maximal effect; on the % scale 0 is the no-effect control and ±100 the full control effect
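A549 ARE_Fluc cells in 5% FBS OPTI-MEM were exposed to compounds in concentration-response for 18-24 h at 37 deg C. Viability was read by CellTiter-Fluor fluorescence (Ex 405/Em 525) after 30 min, before the luciferase read.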
Mito fusion act – qHTS Assay for Small Molecule Inhibitors of Mitochondrial Division or Activators of Mitochondrial Fusion; S. cerevisiae fusion-defective mutant growth rescue, CellTiterGlo 48 h; Potency, µM (doses to about 46.1 µM), inactives show top-dose growth rescue (activation), hits mostly activators; 320,000 tested, 0.23% active; further: potency means the concentration at half of the fitted maximal effect; % of control where 0% means no effect; nearly all actives have a fitted effect of over 45% in size
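Growth-rescue viability read-out: after 48 h at the non-permissive 37C in glycerol/ethanol YPEG, yeast mitochondrial fusion mutants are measured by CellTiterGlo luminescence; compounds (23 nl pinned per well) restoring growth score as division inhibitors or fusion activators.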
Nrf2 activator – qHTS of Nrf2 Activators. AREc32 ARE-luciferase reporter (MCF7-derived line), luminescence, 24 h. Potency, µM (top dose mostly 46.1 µM), inactives show at the top dose activation, most hits filed as activators. 410,000 tested, 0.31% active; further: potency means the concentration at half of the fitted maximal effect; % of control where 0% means no effect; nearly all actives have a fitted effect of over 65% in size
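Quantitative high-throughput format: AREc32 reporter cells, 1000 per well, received compound by pin transfer and were incubated 24 hr at 37 deg C, 5% CO2, before Steady-Glo luminescence detection.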
miR-21 reporter – qHTS Assay for Modulators of miRNAs and/orActivators of miR-21 | HeLa miR-21 FLuc reporter, luciferase, 48 h | Potency, µM (highest dose often 38.3 µM), for the others: at the top dose activity change, positive = activation, actives largely listed as activators | 340,000 tested, under 10 active | AID 2288, 2010;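 further: % of control where 0% means no effect; miR-21 action dims this reporter so a rising signal means less miR-21 action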
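HeLa cells stably expressing CMV-driven firefly luciferase with a downstream miR-21 binding sequence, endogenously expressing miR-21, were treated with titrations (up to about 40uM final) for 48 hours at 37 degree Celsius. Luciferase luminescence was read after lysis.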
Nrf2 inh – Nrf2 qHTS screen for inhibitors; 360,000 tested, 2.1% active; AID 504444, 2011; A549 ARE-Fluc reporter, luciferase luminescence, 18-24 h; Potency, µM (titrated, usually from 46 µM), for inactives: at the top dose activity change, negative = inhibition, most hits filed as inhibitors; further: potency means the concentration at half of the fitted maximal effect; on the % scale 0 is the no-effect control and ±100 the full control effect; nearly all actives have a fitted effect of over 60% in size
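Cells were seeded and rested 2 h, then exposed to compounds for 18-24 h. CellTiter-Fluor was read first as a viability measure. BugLite was added 15 min before the final luminescent read of ARE-luciferase activity in A549 cells.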
Glioma ERSR ind – qHTS for Inducers of the Endoplasmic Reticulum Stress Response (ERSR) in Human Glioma: qHTS. U87-MG GRP78 promoter luciferase reporter, 16 h. Potency, µM, without a hit: at the top dose activation, actives largely listed as activators. 420,000 tested, 0.02% active; further: potency means the concentration at half of the fitted maximal effect; series mostly up to about 76 µM; % of control where 0% means no effect; nearly all actives have a fitted effect of over 35% in size
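Stably transfected U87-MG glioma cells carrying a GRP78-based luciferase sensor; 16 h compound incubation. Luminescence end-point read 10 min after Bright-Glo addition at room temperature.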
Numbers without * were called inactive; [ ] = another dose, or the depositor's remark. In the library only some 2.3% were active in any assay of this set; here they are far more common. The call rests on the fitted dose curve; in most records, active means well fitted curve in the direction sought with a large enough effect; inconclusive means small, poorly fitted or top-dose-only effect, or another doubt; inactive means no such curve, though single readings can be large; an effect the other way counts as inactive or inconclusive.

Results for CC(C)(C)c1ccc(C(=O)Nc2cccc(C(=O)N3CCOCC3)c2)cc1 ?
A549 viability: inconclusive; Mito fusion act: 0%; Nrf2 activator: 2%; miR-21 reporter: 19%; Nrf2 inh: 8.2µM*; Glioma ERSR ind: 1%

How did O=C(c1ccc(S(=O)(=O)NCC2CCCO2)cc1)N1CCc2ccccc21 (configuration not stated) do in these assays?
A549 viability: -22%; Mito fusion act: -2%; Nrf2 activator: -1%; miR-21 reporter: 14%; Nrf2 inh: 26µM*; Glioma ERSR ind: 1%

What do the screens show for `COc1cc(C2C=C(Nc3ccccc3)C(=O)N2c2ccccc2)ccc1O` (configuration not stated)?
A549 viability: inconclusive; Mito fusion act: 3%; Nrf2 activator: 3%; miR-21 reporter: -36%; Nrf2 inh: 18µM*; Glioma ERSR ind: 5%

What do the screens show for `COc1ccc(C=C2SC(=S)NC2=O)c(OC)c1OC`?
A549 viability: 15µM*; Nrf2 activator: 22%; Nrf2 inh: inconclusive; Glioma ERSR ind: 0%

How did CCOC(=O)c1c(C)nc2c(c1-c1cc(OC)ccc1OC)C(=O)c1ccccc1-2 do in these assays?
A549 viability: -6%; Mito fusion act: -2%; Nrf2 activator: 2%; miR-21 reporter: -6%; Nrf2 inh: 1%; Glioma ERSR ind: -3%

How did CC(C)C1N=C(c2ccc3c(c2)OCO3)CC(c2ccccc2O)N1 (configuration not stated) do in these assays?
A549 viability: -9%; Mito fusion act: 3%; Nrf2 activator: inconclusive; miR-21 reporter: 16%; Nrf2 inh: 23%; Glioma ERSR ind: inconclusive

Results for CC(=O)N1c2ccc(S(=O)(=O)NCCc3cccc(C)c3)cc2CC1C (configuration not stated) ?
A549 viability: -1%; Nrf2 activator: 4%; miR-21 reporter: 9%; Nrf2 inh: 13µM*; Glioma ERSR ind: -1%

What do the screens show for `COC(=O)c1ccc(/C=C(\C#N)c2nc3ccccc3s2)cc1`?
A549 viability: 1%; Mito fusion act: -5%; Nrf2 activator: 0%; miR-21 reporter: -8%; Nrf2 inh: 18%; Glioma ERSR ind: 1%

What do the screens show for `COc1ccc(C(=O)NC(=S)Nc2cccc(S(=O)(=O)N3CCOCC3)c2)cc1`?
A549 viability: 2%; Mito fusion act: 2%; Nrf2 activator: 2%; miR-21 reporter: 24%; Nrf2 inh: 7%; Glioma ERSR ind: -1%

What do the screens show for `CCC(NC(=O)c1cc(COc2ccc(F)cc2Cl)on1)c1ccncc1` (configuration not stated)?
A549 viability: inconclusive; Mito fusion act: 1%; Nrf2 activator: 0%; miR-21 reporter: 10%; Nrf2 inh: 16µM*; Glioma ERSR ind: -1%

Results for Cc1ccc(SCc2c(C(=O)N/N=C/c3ccoc3)nnn2-c2nonc2N)cc1 ?
A549 viability: 5%; Mito fusion act: 1%; Nrf2 activator: 3%; miR-21 reporter: 0%; Nrf2 inh: -23%; Glioma ERSR ind: 3%

What do the screens show for `Cc1cccc(C(=O)Nc2ccc3nc(SCC(=O)N4CCCC4)sc3c2)c1`?
A549 viability: -19%; Nrf2 activator: 6%; miR-21 reporter: 11%; Nrf2 inh: 18µM*; Glioma ERSR ind: -4%

Results for O=C(Nc1ccc(S(=O)(=O)N2CCCC2)cc1)c1ccc(Cl)nc1 ?
A549 viability: 1%; Mito fusion act: -4%; Nrf2 activator: 1%; Nrf2 inh: inconclusive; Glioma ERSR ind: -2%

How did CCOc1ccc(S(=O)(=O)Nc2cccc(OC)c2)c2cccnc12 do in these assays?
A549 viability: -17%; Nrf2 activator: 7%; miR-21 reporter: 5%; Nrf2 inh: 15µM*; Glioma ERSR ind: -1%

Results for O=C(c1ccccc1)N1CCN(S(=O)(=O)c2cccc(NS(=O)(=O)c3ccccc3)c2)CC1 ?
A549 viability: -3%; Mito fusion act: -16%; Nrf2 activator: 0%; miR-21 reporter: 0%; Nrf2 inh: -12%; Glioma ERSR ind: -2%

How did CCN(CC)c1ccc(NC(=O)Cn2cc3c(n2)CCC(C)C3)c(C)c1 (configuration not stated) do in these assays?
A549 viability: -19%; Mito fusion act: 7%; Nrf2 activator: 1%; miR-21 reporter: 7%; Nrf2 inh: 13µM*; Glioma ERSR ind: -2%

Results for COc1ccc(NC(=O)CSc2nnnn2C2CCCCC2)cc1 ?
A549 viability: -10%; Mito fusion act: 6%; Nrf2 activator: 0%; miR-21 reporter: 0%; Nrf2 inh: -7%; Glioma ERSR ind: -2%

Results for CC(=O)c1c(N2CCN(Cc3ccccc3)CC2)nc(=S)n(Cc2ccccc2)c1C ?
A549 viability: inconclusive; Mito fusion act: -10%; Nrf2 activator: 1%; miR-21 reporter: -6%; Nrf2 inh: 21µM*; Glioma ERSR ind: -1%

How did Fc1ccc2[nH]c3c(N4CCN(c5ccccc5)CC4)ncnc3c2c1 do in these assays?
A549 viability: inconclusive; Mito fusion act: inconclusive; Nrf2 activator: -2%; miR-21 reporter: 29%; Nrf2 inh: 13µM*; Glioma ERSR ind: -17%

What do the screens show for `CCC(C)(C)NC(=O)C1CCCN(S(=O)(=O)c2ccc3c(c2)CC(C)N3C(=O)C2CC2)C1` (configuration not stated)?
A549 viability: 3%; Mito fusion act: 11µM*; Nrf2 activator: 0%; miR-21 reporter: 1%; Nrf2 inh: inconclusive; Glioma ERSR ind: 3%

Results for CC(Sc1nnc(-c2ccco2)n1-c1ccccc1)C(=O)NCC1CCCO1 (configuration not stated) ?
A549 viability: 3%; Mito fusion act: 2%; Nrf2 activator: 0%; Nrf2 inh: 7%; Glioma ERSR ind: -3%

How did COC(=O)c1ccc(NC(=O)c2cccc(C)c2[N+](=O)[O-])cc1 do in these assays?
A549 viability: -15%; Mito fusion act: 0%; Nrf2 activator: 4%; miR-21 reporter: -32%; Nrf2 inh: 5%; Glioma ERSR ind: 4%

What do the screens show for `COc1ccc(N=c2cc(-c3ccc(OC)cc3)oc3ccccc23)cc1`?
A549 viability: inconclusive; Mito fusion act: 19%; Nrf2 activator: 7%; miR-21 reporter: -24%; Nrf2 inh: 16µM*; Glioma ERSR ind: 7%

How did CCOc1ccc(CCNC(=O)COC(=O)COc2cc(C)cc(C)c2)cc1OCC do in these assays?
A549 viability: 2%; Mito fusion act: -3%; Nrf2 activator: 0%; Nrf2 inh: 9%; Glioma ERSR ind: -2%

Results for Cc1cc(C)c2oc(-c3ccc(C)c(NC(=O)/C=C/c4ccco4)c3)nc2c1 ?
A549 viability: -4%; Nrf2 activator: 5.6µM*; miR-21 reporter: -21%; Nrf2 inh: 23%; Glioma ERSR ind: 0%

From PubChem
